{"source": "PubChem BioAssay AID1508600", "about": "(Functional Genomics Laboratory (NCATS/FGL), 2020)", "note": "Out of some 53,000 sequences screened, about 3,700 (7%) were called active.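 The calls were made as follows: active = gene knockdowns whose robust z-score for IL-1 alpha signal is at least 2 or at most -2, so actives lie on both sides; inactive = the rest.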 Shown is part of a subset that was picked to be rich in actives.", "data": [{"assay": "Components of the Cytosolic LPS Sensing Pathway: Gene Identification via Genome-wide siRNA Screen;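 also: robust z of the log signal after scaling to non-targeting control siRNA wells of the plate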", "details": "RAW264.7 macrophages, IL-1a HTRF, actives lie on both sides, screened at 100 nM (by protocol), cells primed 5 h with Pam3CSK4 first", "procedure,_shortened": "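RAW264.7; siRNA 100 nM final, RNAiMAX, 48h 37 degrees C; Pam3CSK4 5 h; LipidA + TransIT-TKO 24 h; IL-1a HTRF; CellTiter-Glo viability; robust z vs negative-control median.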", "values": [{"sequence": "GGCUGUGAGAACGAUGCAATT against Fam151a", "z-score": "-1.08 (inactive)"}, {"sequence": "GGGAGAUAAAAAGUUAAGGTT against Bclaf1", "z-score": "1.38 (inactive)"}, {"sequence": "CGACAACGACAUCAUGGAATT against Sfrp2", "z-score": "1.52 (inactive)"}, {"sequence": "GUCACUGAUACUCAAUAAATT against Vmn1r172", "z-score": "-1.45 (inactive)"}, {"sequence": "GGCAUGGAUUGGUGAGAUUTT against 9330175E14Rik", "z-score": "-0.576 (inactive)"}, {"sequence": "GGCCUCCUAAGAGGACUCATT against Dach1", "z-score": "-1.11 (inactive)"}, {"sequence": "GGAUUCUUCAUUUCUAGUGTT against C1qtnf6", "z-score": "0.231 (inactive)"}, {"sequence": "GGAGAACUUCCUAUACUAUTT against Apobec2", "z-score": "0.448 (inactive)"}, {"sequence": "CGUGCUGGUAACGGAAUUGTT against Ptger2", "z-score": "2.29 (active)"}, {"sequence": "GGCCAGCAGACUAUUUAUUTT against Derl1", "z-score": "0.304 (inactive)"}, {"sequence": "GGUCUCUCAUUACCACAUUTT against Olfr69", "z-score": "1.75 (inactive)"}, {"sequence": "GCUCCCAUUAUCAUUCAAATT against D3Ertd751e", "z-score": "1.67 (inactive)"}, {"sequence": "GUAAGUUGUUUGAGGAAAGTT against Defb3", "z-score": "2.08 (active)"}, {"sequence": "CCUCAACUGGUUCCCUAACTT against Spatc1", "z-score": "-1.73 (inactive)"}, {"sequence": "GCAUUUAUAUGAGAUGCAGTT against Fam210a", "z-score": "0.108 (inactive)"}, {"sequence": "GGUUGGACAAAAAGAAUCUTT against Ifngr1", "z-score": "0.507 (inactive)"}, {"sequence": "GCAUUGUUUUUCUAUUCAGTT against Cfhr1", "z-score": "0.531 (inactive)"}, {"sequence": "GGAAGUCAAGAUCUCACCUTT against Lrrc25", "z-score": "-0.864 (inactive)"}, {"sequence": "GGUUAGCCAGCUGAAUCAATT against Cxxc4", "z-score": "1.89 (inactive)"}, {"sequence": "GGCUAUUUCUUUUUAUGCUTT against Ak4", "z-score": "0.911 (inactive)"}, {"sequence": "GGAAGACAUAAUAAUAGAGTT against Rad17", "z-score": "-1.39 (inactive)"}, {"sequence": "GGUCUAGCUCUGAAACAUCTT against Pms2", "z-score": "2.27 (active)"}, {"sequence": "GCCAGUAUGCUGUAUGGCUTT against Bcas3", "z-score": "-0.712 (inactive)"}, {"sequence": "GGGUUAGCCAGAGCUCUAATT against N4bp2l1", "z-score": "3.03 (active)"}, {"sequence": "CCAAGGGAAGAUUCAAAUUTT against Abcc8", "z-score": "2.29 (active)"}, {"sequence": "GGAGGAAAUGAUGAUUUUCTT against Kbtbd2", "z-score": "0.283 (inactive)"}, {"sequence": "GGAGUCCUACGUCAAAGAATT against Pigz", "z-score": "-0.251 (inactive)"}, {"sequence": "GGUUUACAGCAUCAUUAAATT against Shmt1", "z-score": "0.345 (inactive)"}, {"sequence": "GGAAAGAUGAGACCACCCGTT against Stau1", "z-score": "-0.582 (inactive)"}, {"sequence": "CCUCUGUUGAACCAUCAUUTT against Gpr21", "z-score": "0.127 (inactive)"}, {"sequence": "GCCACAUGGUUAAUAAGAGTT against Postn", "z-score": "-1.5 (inactive)"}, {"sequence": "GGCAGGCAGAAAGCUUUGUTT against Olfr1054", "z-score": "1.8 (inactive)"}, {"sequence": "GGCUGCUAUCAUGGAAUUATT against Ppp2cb", "z-score": "0.924 (inactive)"}, {"sequence": "GCUGGAAUACGUUGAUAUATT against Kcnab3", "z-score": "3.68 (active)"}, {"sequence": "GGGACUUAGAAACAAUCCATT against Hsd3b4", "z-score": "1.77 (inactive)"}, {"sequence": "GCUUAUAAAGUAGUGGUUUTT against Wnt2b", "z-score": "-0.384 (inactive)"}, {"sequence": "GCUGGUACAAGGUGUUUGATT against Pqbp1", "z-score": "0.825 (inactive)"}, {"sequence": "GGCUCAGAUCUUUGACUACTT against Pnp", "z-score": "-0.232 (inactive)"}, {"sequence": "GCCUAAGAAAUUAGUGAAUTT against Rflna", "z-score": "0.204 (inactive)"}, {"sequence": "CGGAGGUGGCUAUAAAAAUTT against Sik2", "z-score": "0.0967 (inactive)"}, {"sequence": "GCAUUUAGAAGAAUCCGCCTT against Hao2", "z-score": "2.01 (active)"}, {"sequence": "GCACUGUUCUCAAAGUUAATT against Ddx3x", "z-score": "-0.248 (inactive)"}, {"sequence": "GGACUUACCUUUAACCAACTT against Slc30a4", "z-score": "0.42 (inactive)"}, {"sequence": "GCUGGAUACUAAUUGCUUATT against Parva", "z-score": "1.27 (inactive)"}, {"sequence": "GCGUAGAAGACACUUAUAGTT against Zc3h14", "z-score": "1.47 (inactive)"}, {"sequence": "GGAAGAAGCAGAAGAACAUTT against Rpl12", "z-score": "2.55 (active)"}, {"sequence": "UUGGUUCAACCUCAUCAUATT against Olfr869", "z-score": "2.07 (active)"}, {"sequence": "GGAGCUCAAGAGCUGGGUUTT against Tor2a", "z-score": "-1.1 (inactive)"}, {"sequence": "GGACCUGUAUUCUCAGGGATT against Lce1a2", "z-score": "-0.251 (inactive)"}, {"sequence": "GGCGGCACAAAUUGUUUUUTT against Gimap9", "z-score": "-2.03 (active)"}, {"sequence": "GGAACAGGAAUAUGAAAGATT against Olfr836", "z-score": "-0.903 (inactive)"}, {"sequence": "GCUUUGCAAUUCACAGGGATT against Scgb1b27", "z-score": "-1.76 (inactive)"}, {"sequence": "GGCCUAUAGGUUGGGCUCUTT against Tonsl", "z-score": "-2.57 (active)"}, {"sequence": "GGACAGGUGAAGAUAAGUATT against Mug2", "z-score": "-0.704 (inactive)"}]}]}
